Measurements published in PubChem BioAssay (NCATS).
Values joined by “and” are separate entries in the source; they are usually repeats but may differ in a detail not shown here. Equal values may be shown once. Results filed as inconclusive are left out. Active and inactive are the calls of the source. The call rests on the fitted dose curve; in most records, active means well fitted cell-killing curve with a large enough effect; inconclusive means small, poorly fitted or top-dose-only effect; inactive means flat fitted curve, though single readings scatter.
Potency means the concentration at half of the fitted maximal effect.

Test: qHTS of pediatric cancer cell lines to identify multiple opportunities for drug repurposing: Confirmatory screen for A673 cells (AID 1347110);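 further: cells exposed to compound for 48 h before the viability read; nearly all actives have a fitted effect of over 65% in size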
Conditions: A673 Ewing sarcoma cell viability; series mostly up to 45.9 µM
Source text: Drug repurposing or repositioning has been offered as a strategy for drug development in oncology programs. This approach has special potential for childhood cancers and other rare or orphan diseases, where the expected return on new drug development has been a disincentive to pharmaceuticals.
In this project we exploit the poly-pharmacology of drugs to discover new indications via phenotypic screening of a panel of 19 well-characterized cell lines derived from solid tumors seen in children and adolescents. The goal is to identify approved drugs with previously unrecognized anticancer properties that has the potential to reveal new mechanisms and biological processes involved in carcinogenesis or drug resistance. We employed a titration-based paradigm (quantitative high-throughput screening or qHTS), where all compounds were tested at multiple concentrations for their effect on cell viability. Concentration-response curves (CRCs) were derived directly from the primary screen, and both potency and efficacy values were used to identify compounds with robust bioactivity profiles. We screened the NIH Chemical Genomics Center (NCGC) Pharmaceutical Collection (NPC) and Mechanism Interrogation Plate (MIPE) small molecule collections of approved and investigational compounds against these cell lines; and measured metabolically active cells after 48 hours of compound treatment as a proxy for cell viability.
Assay Submitter: Nathalia J. Martinez, National Center for Advancing Translational Sciences, National Institutes of Health, Rockville, MD, USA; email: natalia.martinez@nih.gov.
[1] Shen, M et al. Quantitative high-throughput phenotypic screening of pediatric cancer cell lines identifies multiple opportunities for drug repurposing. Oncotarget 2017 Dec 19;9(4):4758-4772. PMID 29435139.
The cells were obtained from University of North Carolina (UNC), Pediatric Preclinical Testing Program (PPT), and Coriell Institute (CI).
qHTS cell viability assay:
Cells were assayed in growth media at a density of 500-1,000 cells/well. Five microliters of cells were dispensed into 1,536-well, white, solid-bottom, TC-treated plates (Greiner Bio One) using a multidrop dispenser and incubated at 37 degrees C, 5% CO2, under a humidified atmosphere for 5 hours. Twenty-three nanoliters of compounds and controls (neutral control DMSO or positive control bortezomib at final concentration of 2.3 uM) were subsequently transferred by Kalypsys pintool. For primary screens, the MIPE collection was tested at 11-point dilutions (final concentrations range from 0.78 nM to 46 µM) and the NPC collection at 8-point dilutions (final concentrations range from 0.59 nM to 46 µM). Compounds tested in follow-up screens were assayed at 11-point dilutions. Cells were incubated for 48 hours, followed by addition of 3 uL of CellTiter-Glo (Promega). After a 15min incubation at room temperature, samples were analyzed for luminescence intensity using a ViewLux High-throughput CCD imager equipped with clear filters.
With `Nc1nc(=S)c2[nH]cnc2[nH]1` the Potency was 2.61 µM (active) and 1.65 µM (active).
With `CNS(=O)(=O)CCc1ccc2[nH]cc(C3CCN(C)CC3)c2c1` the Potency was 3.69 µM (active).
In the case of `Cn1nnc2c(C(N)=O)ncn2c1=O`, the Potency is reported as “inactive”.
For `Nc1nc(F)nc2c1ncn2[C@@H]1O[C@H](CO)[C@@H](O)[C@@H]1O`, the Potency was 1.85 µM (active).
With `CCc1c2c(nc3ccc(OC(=O)N4CCC(N5CCCCC5)CC4)cc13)-c1cc3c(c(=O)n1C2)COC(=O)[C@]3(O)CC` the Potency was 1.17 µM (active).
In the case of `CC(C)(C)C(=O)OCOP(=O)(COCCn1cnc2c(N)ncnc21)OCOC(=O)C(C)(C)C`, the Potency is reported as 4.65 µM (active).
For `C[C@@H]1C[C@H]2[C@@H]3CCC4=CC(=O)C=C[C@]4(C)[C@@]3(Cl)[C@@H](O)C[C@]2(C)[C@@]1(OC(=O)c1ccco1)C(=O)CCl`, the Potency was 2.61 µM (active).
With `COc1nc(N)nc2c1ncn2[C@@H]1O[C@H](CO)[C@@H](O)[C@@H]1O` the Potency was 1.85 µM (active).
In the case of `CN1CCCC(n2nc(Cc3ccc(Cl)cc3)c3ccccc3c2=O)CC1` (stereo not given), the Potency is reported as 9.27 µM (active).
For `O=S(=O)(O)CCS`, the Potency was “inactive”.
For `Oc1c(Cl)cc(Cl)c2cccnc12`, the Potency was 8.27 µM (active).
For `COc1ccc(C(=O)CC(=O)c2ccc(C(C)(C)C)cc2)cc1`, the Potency was “inactive”.
For `CC(C)C[C@H](NC(=O)[C@H](CCc1ccccc1)NC(=O)CN1CCOCC1)C(=O)N[C@@H](Cc1ccccc1)C(=O)N[C@@H](CC(C)C)C(=O)[C@@]1(C)CO1`, the Potency was 0.0522 µM (active).
For `CCC(=O)O[C@]1(C(=O)CCl)[C@@H](C)C[C@H]2[C@@H]3CCC4=CC(=O)C=C[C@]4(C)[C@@]3(F)[C@@H](O)C[C@@]21C`, the Potency was 20.8 µM (active).
In the case of `Cc1cccc(N(C)C(=S)Oc2ccc3ccccc3c2)c1`, the Potency is reported as “inactive”.
For `Nc1[nH]c(=O)ncc1F`, the Potency was “inactive”.
For `NC(=O)c1cccnc1`, the Potency was 13.1 µM (active).
With `CCOC(=O)[C@H](CCc1ccccc1)N[C@H]1CS[C@H](c2cccs2)CN(CC(=O)O)C1=O` the Potency was 10.4 µM (active).
In the case of `CC1CC2C3CCC4=CC(=O)C=C[C@]4(C)[C@@]3(F)[C@@H](O)C[C@]2(C)[C@@]1(O)C(=O)CO` (stereo not given in full), the Potency is reported as 2.93 µM (active).
In the case of `Nc1nc(N)nc(-c2cc(Cl)ccc2Cl)n1`, the Potency is reported as 26.9 µM (active).
In the case of `COc1cc(NCc2ccc3nc(N)nc(N)c3c2C)cc(OC)c1OC`, the Potency is reported as 3.29 µM (active).
In the case of `COC(=O)Nc1nc2ccc(C(=O)c3ccccc3)cc2[nH]1`, the Potency is reported as 1.04 µM (active).
With `CNNCc1ccc(C(=O)NC(C)C)cc1` the Potency was 10.4 µM (active).
With `CO[C@@]12[C@H](COC(N)=O)C3=C(C(=O)C(C)=C(N)C3=O)N1C[C@@H]1N[C@@H]12` the Potency was 3.69 µM (active).
With `S=P(N1CC1)(N1CC1)N1CC1` the Potency was 0.928 µM (active).
In the case of `CNCC[C@H](Oc1cccc2ccccc12)c1cccs1`, the Potency is reported as 14.7 µM (active).
With `COc1cc2nc(N3CCCN(C)CC3)nc(NC3CCN(Cc4ccccc4)CC3)c2cc1OC` the Potency was 7.37 µM (active).
With `COc1cc([C@@H]2c3cc4c(cc3[C@H](O)[C@H]3COC(=O)[C@H]23)OCO4)cc(OC)c1OC` the Potency was 0.104 µM (active).
With `CN(C)c1ccc(C(=C2C=CC(=[N+](C)C)C=C2)c2ccc(N(C)C)cc2)cc1` the Potency was 1.47 µM (active).
With `CNC(=O)c1cc(Oc2ccc(NC(=O)Nc3ccc(Cl)c(C(F)(F)F)c3)cc2)ccn1` the Potency was 23.3 µM (active).
For `Nc1nc(N)c2nc(CNc3ccc(C(=O)NC(CCC(=O)O)C(=O)O)cc3)cnc2n1` (stereo not given), the Potency was 1.04 µM (active).
With `C[C@@H](CN1CC(=O)NC(=O)C1)N1CC(=O)NC(=O)C1` the Potency was “inactive”.
For `COC(=O)Nc1nc2ccc(S(=O)c3ccccc3)cc2[nH]1` (stereo not given), the Potency was 1.17 µM (active).
For `COc1ccc(-c2ccc3cc(C(=O)O)ccc3c2)cc1C12CC3CC(CC(C3)C1)C2`, the Potency was 5.85 µM (active).
For `COC(=O)Nc1nc2ccc(Sc3ccccc3)cc2[nH]1`, the Potency was 1.17 µM (active).
With `CC(C)NCC(O)c1ccc(NS(C)(=O)=O)cc1` (stereo not given) the Potency was “inactive”.
With `CC(C)(C#N)c1cc(Cn2cncn2)cc(C(C)(C)C#N)c1` the Potency was “inactive”.
In the case of `O=NN(CCCl)C(=O)NC1CCCCC1`, the Potency is reported as “inactive”.
For `CS(=O)(=O)c1ccc([C@@H](O)[C@@H](CO)NC(=O)C(Cl)Cl)cc1`, the Potency was “inactive”.
With `CCC(=O)O[C@]1(C(=O)SCF)[C@H](C)C[C@H]2[C@@H]3C[C@H](F)C4=CC(=O)C=C[C@]4(C)[C@@]3(F)[C@@H](O)C[C@@]21C` the Potency was 1.04 µM (active).
